The structures appear in SMILES notation. Records with an inconclusive call do not appear. Values without a mark were called inactive. Active and inactive are the calls of the source. Calls follow the shape of the dose curve; as a rule, active = well fitted activation curve with a large enough effect in the repeat runs; inconclusive = weak or mixed curves; inactive = flat fitted curve, though single readings scatter.
% is scaled to controls: 0 for no effect and ±100 for the full control effect; potency is read from the fitted curve at half-maximal effect.

The nature of the test: A CellTox Green Cytotoxicity Assay to monitor cytotoxicity in HepG2 cells - 24 hour (AID 1224878). Also: nearly all actives have a fitted effect of over 45% in size. The following applies: CellTox Green fluorescence; series mostly up to 76.8 µM; cytotoxicity: at the top concentration. An excerpt:
National Center for Advancing Translational Sciences [NCATS]
NIH Chemical Genomics Center [NCGC]
U.S. Environmental Protection Agency [EPA]
National Institutes of Environmental Health Sciences [NIEHS]
National Toxicology Program [NTP]
Cell-based models are critical for drug discovery. Determining the natural cytotoxic effects resulting from test compounds is an essential research activity. A CellTox Green Cytotoxicity Assay to monitor cytotoxicity in real time of continues cell culture during 40 hours of the compound treatment was used to screen Tox21 10K library compounds in HepG2 cells. CellTox Green Cytotoxicity Assay is a nonlytic, homogeneous, biofluorescent method to measure cytotoxicity in cell culture after experimental manipulation. The assay system uses a proprietary asymmetric cyanine dye that is excluded from viable cells but preferentially stains the dead cell's DNA. […] Viable cells produce no appreciable increases in fluorescence. Therefore, the fluorescence signal produced by the binding interaction with dead cell DNA is proportional to cytotoxicity.
The mixture of HepG2 cell suspension and reagents were dispensed at 600cells/6 ul/well in 1536-well tissue culture treated black solid bottom plates using a Multidrop dispenser. After the assay plates were incubated at a 37 C/5% CO2 incubator for 5 hours, 23 nL of compounds dissolved in DMSO, positive and negative controls was transferred to the assay plate by a pintool work station. The plates were incubated at 37 C for 40 hours. The fluorescence intensity were measured at 0h, 8h, 16h, 24h, 32h and 40h time points using ViewLux plate reader during compound treatment.
`C=CCOCC(O)CS(=O)(=O)O` (stereo not given): the “cytotoxicity” value is -1.67%. On the same count and under the same terms, the result for `CCCCCCCCCCC1CO1` (stereo not given) reads 4.1%; that for `CCCc1ccc(N)cc1`, -5.38%. Take `Nc1ccn(C2CO[C@H](CO)O2)c(=O)n1` (stereo not given in full): the Potency is 6.74 µM (active). With `C=CCSCC1Nc2cc(Cl)c(S(N)(=O)=O)cc2S(=O)(=O)N1` (stereo not given), the “cytotoxicity” value is -9.39% [at 35.3 µM]. Same read-out and setting: the result for `O=C1OC(=O)c2cc([N+](=O)[O-])ccc21` reads -10.2%. Still for that read-out and setting: the result for `CC(C)(C)CC(C)(C)N` reads 7.79%; that for `C1COCCO1`, 5.99%; that for `CC(C)(O)Cc1ccccc1`, 0.528%.

For `CCCCCCCCCCCCCCC`, the “cytotoxicity” value is -1.28%. On the same count and under the same terms, the figure for `COc1ccc(NC(C)=O)cc1` is -3.14%; for `CC(C)N1C(=O)c2ccccc2C1=O` it is 5.32%; for `COC(=O)[C@H]1[C@H]2C[C@@H]3c4[nH]c5cc(OC)ccc5c4CCN3C[C@H]2C[C@@H](OC(=O)COc2ccc(OC)cc2)[C@@H]1OC` it is -0.0759% [at 35.3 µM]. On the same count and under the same terms, the result for `NC(CS)C(=O)O` (stereo not given) reads -3.93% [at 35.3 µM]; that for `COc1ccc(COC=O)cc1`, -5.43%.

For the molecule `Oc1ccc2c(c1)OC[C@@H](N1CCC(O)(c3ccc(F)cc3)CC1)[C@H]2O`, the “cytotoxicity” value was -7.31% [at 35.3 µM]. Still for that read-out and setting: the result for `COC(=O)CCCCCCCCC(=O)OC` reads -0.0899%; that for `NCC[C@H](O)C(=O)N[C@@H]1C[C@H](N)[C@@H](O[C@H]2O[C@H](CN)[C@@H](O)[C@H](O)[C@H]2O)[C@H](O)[C@H]1O[C@H]1O[C@H](CO)[C@@H](O)[C@H](N)[C@H]1O`, -1.2% [at 0.29 µM]. On the same count and under the same terms, the figure for `CCN1CCN(c2cc3c(cc2F)c(=O)c(C(=O)O)cn3C2CC2)CC1` is 0.0275% [at 35.3 µM]; for `CN(C)C(=O)Nc1ccccc1` it is -2.9%. Consider `CCCCc1ccc(N)cc1`, for which the “cytotoxicity” value was 14.9%. `CC(C)CCCCCCN`: the “cytotoxicity” value is 14.2%. Same read-out and setting: the result for `CCCCOCC(C)OCC(C)O` (stereo not given) reads 0.922%. Still for that read-out and setting: the result for `CCN(CC)S(=O)(=O)c1ccc(C(=O)O)cc1` reads 10.3% [at 35.3 µM]; that for `OCCCCCCO`, -11.2%; that for `Cc1ccc(Nc2ccc(O)c3c2C(=O)c2ccccc2C3=O)cc1`, -7.53%.

As to `O=[N+]([O-])c1ccc(CCO)cc1`, the “cytotoxicity” value is 2.27%. The same measure, in the same setting: the figure for `Nc1ccc2cc(S(=O)(=O)O)ccc2c1` is -23.7%; for `COc1cc(CCC(C)=O)ccc1O` it is 8.07%; for `O=[N+]([O-])c1ccc(Oc2ccc([N+](=O)[O-])cc2)cc1` it is -6.42%. Still for that read-out and setting: the result for `C=C(C)C(=O)OCCC(C)OC(=O)C(=C)C` (stereo not given) reads 3.1%; that for `OCCN1C[C@H](O)[C@@H](O)[C@H](O)[C@H]1CO`, -10.3% [at 35.3 µM].

`CCCC=O`: the “cytotoxicity” value is -2.2%. Still for that read-out and setting: the result for `[O-][N+](=Nc1ccccc1)c1ccccc1` reads 0.819%. The same measure, in the same setting: the result for `CSc1nc(NC2CC2)nc(NC(C)(C)C)n1` reads 13%; that for `CC(=O)O[C@H](CC(=O)[O-])C[N+](C)(C)C`, -13.6%. Still for that read-out and setting: the result for `C[C@H](O)C(=O)Nc1c(I)c(C(=O)NC(CO)CO)c(I)c(C(=O)NC(CO)CO)c1I` reads 3.22% [at 35.3 µM]. As to `CN(C)C(=O)C(CCN1CCC(O)(c2ccc(Cl)cc2)CC1)(c1ccccc1)c1ccccc1`, the Potency is 15.1 µM (active). With `CCOC(=O)[C@H](CCc1ccccc1)N[C@@H](C)C(=O)N1CCC[C@H]1C(=O)O`, the “cytotoxicity” value is 11.8% [at 35.3 µM]. On the same count and under the same terms, the figure for `C[C@H]1O[C@@H](n2cc(F)c(=O)[nH]c2=O)[C@H](O)[C@@H]1O` is -24.9% [at 35.3 µM].

Source of the values: PubChem BioAssay (Tox21).
